# VP16 counter = Gal4-VP16 reporter inhibition counter-screen; 3.5% of 310,000 active; Drosophila S2 Gal4-VP16 UAS-luciferase, luminescence, 20 h; Potency, µM (titrated, usually from 53.6 µM), for the others: at the top dose activity, negative = inhibition, hits mostly inhibitors;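 also: Gal4-VP16 expression switched on by copper sulfate through the metallothionein promoter; potency is read from the fitted curve at half-maximal effect; % is scaled to controls: 0 for no effect and ±100 for the full control effect; nearly all actives have a fitted effect of over 50% in size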
# Giardia kill = kills Giardia lamblia; 0.15% of 340,000 active; activity change, % at 7.66 µM, hits read low; AID 540267; Giardia lamblia trophozoite viability; in the data active = activity change below about -80%; inconclusive = between about -30% and that limit;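 also: parasites exposed to compound for two days anaerobically before the ATP read; % is scaled to controls: 0 for no effect and ±100 for the full control effect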
#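 Giardia lamblia trophozoites (100 cells/well) were incubated with compounds for 48 h at 37 deg C under anaerobic conditions. Viability was read as ATP content by one-step luminescence after 15-30 min at room temperature.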
# BCR signal inh = inhibitors of chronic active B-cell receptor signaling; ABC-DLBCL IkBa-CBG/CBR reporter, luminescence ratio, 4 h; Potency, µM (titrated, usually from 46.1 µM), inactives show top-dose activity change, negative = inhibition, hits mostly inhibitors; 0.05% of 340,000 active; active = well fitted inhibition curve with a large enough effect in the signal ratio, with a control signal flat, not every such curve was filed as active; inconclusive = small, poorly fitted or top-dose-only effect, or effect the other way, or a change in a side signal; the % refers to the signal ratio;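 also: potency is read from the fitted curve at half-maximal effect; plate controls were basal doxycycline-induced cells for no effect and cells given 10 µM MG132 for full effect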
#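 TMD8 human ABC-DLBCL cells with doxycycline-inducible IκBα–green luciferase fusion and unfused red luciferase, in 0.5% FBS medium; compounds up to 46 uM, 4 h at 37C. Green/red luminescence ratio, filter-overlap corrected, fitted to concentration-response curves.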
# MCF10A rereplic = inducers of DNA re-replication in MCF 10A breast cells; MCF 10A DNA re-replication, Hoechst nuclear intensity, 48 h; 2.9% of 350,000 active; Potency, µM (doses to about 46.1 µM), for the others: at the top dose activity, positive = re-replication, most hits filed as activators; AID 624296; also: potency is read from the fitted curve at half-maximal effect; % of control where 0% means no effect; nearly all actives have a fitted effect of over 50% in size
# RORgamma inh = blocks mouse ROR gamma transcriptional activity; P51450; Drosophila S2 Gal4-RORgamma UAS-luciferase reporter, 20 h; Potency, µM (highest dose often 53.6 µM), for inactives: at the highest dose activity change, negative = inhibition, most hits filed as inhibitors; 5.4% of 310,000 active; also: potency is read from the fitted curve at half-maximal effect; % is scaled to controls: 0 for no effect and ±100 for the full control effect; nearly all actives have a fitted effect of over 60% in size
# Target sequence (P51450 whole entry, looked up, the tested form may be a part): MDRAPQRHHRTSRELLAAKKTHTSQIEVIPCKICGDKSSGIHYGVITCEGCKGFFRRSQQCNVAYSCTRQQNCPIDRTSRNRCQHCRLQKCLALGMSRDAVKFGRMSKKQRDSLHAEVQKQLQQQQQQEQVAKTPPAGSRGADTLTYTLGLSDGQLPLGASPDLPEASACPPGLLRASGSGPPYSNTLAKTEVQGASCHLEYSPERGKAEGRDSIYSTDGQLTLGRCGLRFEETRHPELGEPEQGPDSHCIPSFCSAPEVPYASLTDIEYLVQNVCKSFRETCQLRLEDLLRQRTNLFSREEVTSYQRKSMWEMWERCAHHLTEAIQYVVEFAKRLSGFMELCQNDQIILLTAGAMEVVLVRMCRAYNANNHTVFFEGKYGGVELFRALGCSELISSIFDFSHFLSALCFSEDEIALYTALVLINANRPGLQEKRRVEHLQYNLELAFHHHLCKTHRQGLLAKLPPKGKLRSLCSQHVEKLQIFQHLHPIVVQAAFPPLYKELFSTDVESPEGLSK
#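 Stably transfected Drosophila Schneider cells are the test system, with ROR gamma fused to Gal4 and luciferase under UAS control; luminescence is read after 20 hr of 700 uM copper sulfate induction at ambient temperature.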
# SW480 rereplic = DNA re-replication induction in SW480 cells | SW480 DNA re-replication, Hoechst DNA content imaging, 48 h | Potency, µM (top dose mostly 46.1 µM), inactives show at the highest dose re-replication activation, actives largely listed as activators | 1.8% of 340,000 active; also: potency is read from the fitted curve at half-maximal effect; % of control where 0% means no effect; nearly all actives have a fitted effect of over 55% in size
#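 Cells (250 per well) received 23 nL compound or DMSO by pin tool and were kept 48 hr at 37 C, 5% CO2. Nuclei were then stained with Hoechst for 40 min and scanned for DNA content.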
# Active calls of the source: *; ? = inconclusive; . = no result given; [ ] = remark or other dose. Only some compounds are listed: those with a hit (about 8.3% of all), similar ones and a draw of the others. Unless noted, calls follow the shape of the dose curve; as a rule, active = well fitted curve in the direction sought with a large enough effect; inconclusive = small, poorly fitted or top-dose-only effect, or another doubt; inactive = no such curve, though single readings can be large; an effect the other way counts as inactive or inconclusive.
SMILES,VP16 counter,Giardia kill,BCR signal inh,MCF10A rereplic,RORgamma inh,SW480 rereplic
CC(C)(C)c1ccc(OCc2ccc(C(=O)NCc3cccnc3)o2)cc1,1.4µM*,-6,-18%,13%,?,2%
COC(=O)c1sccc1NC(=O)Nc1cc(C)ccc1OC,7%,-12,?,4%,15%,1%
NS(=O)(=O)c1ccc(NC2=CC(=O)C(=O)c3ccccc32)cc1,?,-21,?,?,10µM*,3.3µM*
CC1=C(C(=O)Nc2cc(C(=O)N3CCN(c4cccc(C)c4)C(C)C3)ccc2C)SCCO1 (centres undefined),6%,8,19%,1%,-4%,-1%
COCCNC(=O)Cn1nc(Cc2ccncc2)c2ccccc2c1=O,2%,-7,?,1%,8%,22%
O=C(CCc1ccccc1)NCC(c1ccco1)N1CCc2ccccc21 (centres undefined),.,-7,?,4.6µM*,.,18µM*
Cc1csc(=O)n1CCC(=O)OCC(=O)Nc1ccc(Cl)cn1,.,14,10%,9%,.,-2%
CC1CCN(S(=O)(=O)c2cccc(S(=O)(=O)N3CCCC3)c2)CC1,5%,-5,10%,-19%,-6%,-10%
COc1ccc(C2Nc3ccc(NC(C)=O)cc3C(=O)N2Cc2ccccc2)cc1COc1ccc(NC(C)=O)cc1 (centres undefined),.,-11,.,.,.,.
O=C(CC1SC(N2CCCC2)=NC1=O)Nc1ccc(C(=O)Nc2ncccc2O)cc1 (centres undefined),.,4,?,19%,.,17%
Cn1c(SCc2ccccc2)nc(N)c(N=O)c1=O,.,8,.,?,.,?
Cc1ccc2cccnc2c1NC(=S)NC(=O)c1ccccc1,3.5µM*,-23,?,14%,1.3µM*,10%
O=C(NC(NC(=S)Nc1c(Cl)cc(Cl)cc1Cl)C(Cl)(Cl)Cl)OCc1ccccc1 (centres undefined),5.6µM*,8,?,13µM*,7.1µM*,?
CCOC(=O)C(CCc1ccccc1)NC(C)C(=O)N1Cc2ccccc2CC1C(=O)O (centres undefined),-3%,.,.,-2%,8%,-12%
O=C(Nc1nnc(-c2ccncc2)o1)c1ccc(Br)s1,1.1µM*,4,?,?,0.89µM*,?
CC(=O)c1cccc(NC(=S)NC(=O)CC(C)C)c1,7.9µM*,-13,?,2%,?,-6%
C[C@@H]1CCC(=O)N(C[C@@H](C)CSc2ccccc2)CC1,24%,-5,5%,-14%,11%,-5%
CCOc1ccccc1N1CCN(CC(=O)Nc2nc(C)c(C(=O)N(C)C)s2)CC1,-2%,-15,4%,1%,-13%,-2%
COCCn1c(C)cc(C2=NNC(=Nc3ccc(Cl)cc3Cl)SC2)c1C,-4%,4,-8%,0%,-1%,-3%
CCO[C@@H]1OC(C(=O)NCc2nc3ccccc3[nH]2)=C[C@H](C(C)(C)C)[C@H]1CCCO,.,-15,.,4.1µM*,.,?
CC1=CC(C)(C)NC(=S)N1c1ccc(C)c(C)c1,4.5µM*,-17,1%,3%,0.56µM*,-21%
COc1ccc2cc(CN(CC3CCCO3)C(=O)Nc3ccccc3OC)c(=O)[nH]c2c1 (centres undefined),0%,-25,?,18µM*,39%,15µM*
O=C(Cn1ncc(Cl)c(Cl)c1=O)NC1CCCCC1,.,7,?,1.3µM*,.,1.3µM*
Cc1ccccc1Cn1c(=O)n(CCCC(=O)NCc2ccco2)c(=O)c2ccccc21,4%,2,-2%,2%,56%,3%
O=C(O)CCSc1nc2ccccc2s1,-9%,8,8%,-8%,1.8µM*,1%
SMILES,VP16 counter,Giardia kill,BCR signal inh,MCF10A rereplic,RORgamma inh,SW480 rereplic
O=C(CN1C(=O)c2ccccc2S1(=O)=O)c1ccc(Cl)cc1Cl,.,-25,.,10%,.,0%
CC/C(=N\NC(=S)Nc1cc(C)ccc1C)c1ccc(OC(F)F)cc1,-100%,13,-11%,?,?,.
CN1CCN(C(=S)c2cn(Cc3ccc(Br)cc3)c3ccccc23)CC1,-8%,-16,16%,-3%,25µM*,-1%
CCOc1ccc(C(=O)CCN2CCCCCC2)cc1,5.6µM*,-1,?,3.3µM*,4.5µM*,?
COC(=O)C(=C/C(C)=C/c1cccnc1)C(=O)OC,?,17,?,8.2µM*,?,?
CC1(C)Cc2c(sc(NC(=O)COc3cccc4ccccc34)c2C#N)C(C)(C)N1,5µM*,-24,?,16µM*,8.9µM*,?
CCN1C(=O)[C@H]2[C@H]3CN=C(SCC(=O)c4ccccc4)N3[C@@](CC)(C(=O)OC)[C@H]2C1=O,.,4,0%,1%,.,-5%[9.22 µM]
O=C1CC(c2ccccc2)CC(=NCCO)/C1=C(\O)CCCN1C(=O)c2ccccc2C1=O (centres undefined),-10%,-17,16%,-4%,10%,-6%
O=[N+]([O-])c1cccc(S(=O)(=O)Nc2ccc(Cc3ccncc3)cc2)c1,?,11,?,17%,?,-27%
C[C@@H](C(=O)Nc1ccc2ccccc2c1)[C@@H]1C[C@@]1(C)[C@@H](NS(=O)(=O)c1ccc2ccccc2c1)c1ccccc1,-15%,.,.,.,?,.
O=C(Nc1cccnc1)c1ccccc1F,1%,-10,-3%,3%,23%,-1%
O=C(Nc1ccc2ccccc2c1)c1onc2c1CCCC2,?,28,?,?,14µM*,10%
COc1ccc(C(=O)NCc2nnc(SCC(=O)NO)n2Cc2ccccc2)cc1,1%,-11,?,7%,1%,-1%
CN(CCc1ccccc1)C(=O)c1ccc(NC(=O)Cc2ccc(NC(=O)C3CCCN(C(=O)C4CCCC4)C3)cc2)cc1 (centres undefined),.,-16,.,-54%,.,7%[9.22 µM]
C=CCNCCCCOc1ccc(Br)cc1C,-1%,7,-2%,26µM*,-16%,?
Cc1cc(=O)[nH]c(=S)n1-c1ccccc1,0%,-5,?,?,-26%,?

# From PubChem
